The results in this text go back to PubChem BioAssay (EPA / NIEHS).

Values joined by “and” are separate entries in the source; they are usually repeats but may differ in a detail not shown here. Equal entries are not always repeated. Active and inactive are the calls of the source. Rule for the calls: active = hit-call score of the fitted dose curve at least 0.9, where 1 is the maximum; inactive = score below 0.9.

One may read the AC50 as the midpoint of the concentration-response curve, whichever way the signal moves.

Read-out in the assay: Actin alpha 1 (ACTA1), ACTA1 (gene 58)
In words: BSK_MyoF_ACTA1: BioMAP Diversity Plus: MyoF Assay for Actin alpha 1 (ACTA1) Biomarker Activity (AID 2284244). The conditions noted are these: primary human lung fibroblasts. The method, then:
BSK_MyoF is a cell-based, multiplexed-readout assay that uses lung fibroblasts, […], with measurements taken at 24 hours after chemical dosing in a microplate: 96-well plate.BSK_MyoF_ACTA1 is an assay component measured in the BSK_MyoF assay. It measures a-SMA antibody related to regulation of gene expression using ELISA technology.Data from the assay component BSK_MyoF_ACTA1 was analyzed at the endpoint, BSK_MyoF_ACTA1, in the positive analysis fitting direction relative to DMSO as the negative control and baseline of activity. Using a type of binding reporter, gain or loss-of-signal activity can be used to understand protein changes. To generalize the intended target to other relatable targets, this assay endpoint is annotated to the 'cell adhesion molecules' intended target family, where the subfamily is 'actin'.
The levels of cell surface (or secreted, indicated by the prefix "s") biomarker endpoints were measured by ELISA. Overt cytotoxicity to cells in confluent adherent cultures (all systems other than the BT system) was assessed by measuring total protein levels using sulforhodamine B (SRB) staining in parallel cultures at the time of biomarker measurements, indicated as SRB endpoints. For proliferation assays for adherent cell types, individual cell types are cultured at sub-confluence and relative cell numbers quantified by SRB staining at time points optimized for each system (48 h: 3C and CASM3C systems; 72 h: BT and HDF3CGF systems; 96 h: SAg system). SRB was performed by staining cells with 0.1% SRB after fixation with 10% TCA and reading wells at 560 nm.Viability and proliferation of PBMC (T cells) was quantified by Alamar Blue reduction for the SAg and BT systems. For PBMC viability (referred to as PBMC Cytotoxicity within the assay endpoint names), cells were plated (75,000/well in a 96-well plate) and then chemical samples added for 1 h before addition of activators, SEB and TSST-1 (20 ng/mL final concentration each). Cells were incubated for 90 h. Then, Alamar Blue (20 uL/well) (Invitrogen, Cat DAL1100) was added for 6 h, and the plates were read with a fluorescence microplate reader at 546/580 nm (excitation/emission). For PBMC proliferation, cells were plated and activated as above but incubated for only 16 h prior to addition of Alamar Blue. Plates were read after 6 h.
For `CCCCCC1=CCCC1=O`, the outcome was inactive. With `CC1=CC=C(C(C)C)CC1`, the result was inactive. For `C=CC(=O)OCC(C)OCC(C)OCC(C)OC(=O)C=C` (stereo not given), the AC50 is 30.8 µM (active).

Consider `Nc1cccc(N)n1`, for which the outcome was inactive. Same read-out and setting: then `COc1ccc(C(=O)c2ccccc2)c(O)c1`, with “inactive”; and `C=CC(=O)OCCCCCCCC(C)C`, with “inactive”; and `O=C(O)C(F)(F)C(F)(F)C(F)(F)C(F)(F)C(=O)O`, with “inactive”. Still for that read-out and setting: then `O=C(Cl)c1c(Cl)c(Cl)c(C(=O)Cl)c(Cl)c1Cl`, with “inactive”; and `CC(Cl)COP(=O)(OCC(C)Cl)OCC(C)Cl` (stereo not given), with “inactive”; and `CCOC(=O)C1=NOC(c2ccccc2)(c2ccccc2)C1`, with “inactive”. With `C=CC(=O)OCCCCCCOC(=O)C=C`, the AC50 was 20 µM (active). As for `Clc1cc(Cl)c(Cl)c(Cl)c1Cl`, the result was inactive.

As for `CCOC(=O)/C=C\C(=O)OCC`, the result was inactive. Turning to `CCc1cccc(C)c1N(C(=O)CS(=O)(=O)O)C(C)COC` (stereo not given), the result was inactive. On the same count and under the same terms, next, `COC(OC)(C(=O)c1ccccc1)c1ccccc1`: “inactive”. For `Cc1c(O)cccc1O`, the result was inactive. Turning to `CC/C=C\CCOC(=O)c1ccccc1O`, the AC50 was 30.7 µM (active).

As to `CCNc1nc(NC(C)(C)C)nc(OC)n1`, the outcome was inactive.

As to `CCOC(=O)C1=NN(c2ccc(Cl)cc2Cl)C(C)(C(=O)OCC)C1` (stereo not given), the outcome was inactive. Still for that read-out and setting: next, `CC(C)[N+](C)(CCOC(=O)C1c2ccccc2Oc2ccccc21)C(C)C`: “inactive”. Turning to `c1ccc2sc(SSN3CCOCC3)nc2c1`, the AC50 was 25.4 µM (active). With `C=CCCCCCCCCC=O`, the outcome was inactive.

For `CC(C)CCCCCOC(=O)CS`, the result was inactive. Same read-out and setting: then `O=C1CCCCCCCCCCC1`, with “inactive”; and `c1ccc2c(c1)[nH]c1ccccc12`, with “inactive”. Consider `Oc1c(Cl)cc(Cl)c(Cl)c1Cl`, for which the AC50 was 29.7 µM (active).

On to `Oc1ccc(/C=C/c2cc(O)cc(O)c2)cc1`, for which the result was inactive. The same measure, in the same setting: then `CCCCCCCCCCCC(C)=O`, with “inactive”; and `CCCCCCCCC(CO)CCCCCC` (stereo not given), with “inactive”; and `C=C(C)C(=O)OCCCCCCCCCCCC`, with “inactive”. In the case of `C[N+](C)(C)CCCNS(=O)(=O)C(F)(F)C(F)(F)C(F)(F)C(F)(F)C(F)(F)C(F)(F)C(F)(F)C(F)(F)F`, the AC50 is 33.6 µM (active) and 31.3 µM (active).

On to `CCCCC1C(=O)N(c2ccccc2)N(c2ccccc2)C1=O`, for which the outcome was inactive.

For `CCN1CN(CC)CN(CC)C1`, the outcome was inactive. As to `C=CC(=O)NC(C)(C)C`, the outcome was inactive. Regarding `C=CC(=O)NCOCCCC`, the result was inactive.

As to `CCCCCCCO`, the outcome was inactive. The same measure, in the same setting: next, `Fc1ccc(Br)cc1`: “inactive”. Turning to `CC/C=C\C/C=C\C/C=C\CCCCCCCC(=O)OC`, the AC50 was 6.98 µM (active).

For the compound `CCCCCCOC(=O)CCCCC(=O)OCCCCCC`, the result was inactive. As to `O=C(Oc1ccccc1)c1ccccc1C(=O)Oc1ccccc1`, the AC50 is 30.2 µM (active).
